Where “and” joins values, the source holds several entries; their conditions need not be identical. Equal entries are not always repeated. Records with an inconclusive call do not appear. A structure can be active in one record and inactive in another. Calls of active or inactive are those of the source. How the source made its calls, unless noted: active means hit-call score of the fitted dose curve at least 0.9, where 1 is the maximum; inactive means score below 0.9.

Read-out in assay [1]: Monokine induced gamma interferon (MIG), CXCL9 (gene 4283)
The assay can be described thus: BSK_3C_MIG: BioMAP Diversity Plus: 3C Assay for Monokine induced gamma interferon (MIG) Biomarker Activity (AID 2283021).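 On AC50: MIG protein level measured by immunoassay in the treated endothelial cultures.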 The conditions noted are these: primary human endothelial cells (HUVEC); actives raise or lower the signal. In short, it runs like this: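 ELISA measurement of MIG in human umbilical vein endothelial cells 24 h after treatment. Cytotoxicity tracked by SRB staining in parallel cultures; gain or loss of signal fitted relative to DMSO.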

In assay [2] the target is human Vitamin D Receptor (VDR), VDR (gene 7421) (UniProt P11473). The assay can be described thus: ATG_VDR_TRANS: Attagene TRANS-FACTORIAL HepG2 Assay for human Vitamin D Receptor (VDR) (AID 2283022; active means hit-call score of the fitted dose curve at least 0.9, where 1 is the maximum). Summed up:
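Transactivation by an exogenous VDR-Gal4 chimera in transiently transfected HepG2 cells was measured as reporter transcript level 24 hours after chemical treatment. RT-PCR products were analysed by capillary electrophoresis and fitted in the positive direction relative to DMSO.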

Assay [3] can be described thus: BSK_3C_SRB: Viability Assessment in the BioMAP Diversity Plus: 3C Assay (AID 2283023).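 Further: fitted both ways against DMSO so a hit may be signal rise or drop.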 The settings on record: primary human endothelial cells (HUVEC). Summed up:
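Cytotoxicity readout in parallel HUVEC 3C cultures: after 24 h compound exposure, cells fixed with 10% TCA, stained with 0.1% SRB and read at 560 nm. Gain or loss relative to DMSO fitted.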

Read-out in assay [4]: Matrix Metallopeptidase 1 (MMP1), MMP1 (gene 4312)
The assay can be described thus: BSK_BE3C_MMP1: BioMAP Diversity Plus: BE3C Assay for Matrix Metallopeptidase 1 (MMP1) Biomarker Activity (AID 2283024). The conditions noted are these: primary human bronchial epithelial cells; actives raise or lower the signal. In short, it runs like this: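 ELISA measurement of MMP-1 after 24 h compound exposure of primary human bronchial epithelial cells. Changes in either direction fitted relative to DMSO; parallel SRB staining checked overt cytotoxicity.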

Assay [5] is described as follows: BSK_3C_Vis: BioMAP Diversity Plus: 3C Assay for Morphology Visualization (AID 2283025).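 Further: fitted both ways so gain or loss versus DMSO counts.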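 On AC50: light microscopy image of cell morphology used as background control.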 The settings on record: primary human endothelial cells (HUVEC). Summed up: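 Light-microscopy visualization of HUVEC cultures at 24 h post-treatment, with DMSO as baseline for bidirectional fitting.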
Read-out in assay [6]: Pselectin, SELP (gene 6403)
The assay can be described thus: BSK_4H_Pselectin: BioMAP Diversity Plus: 4H Assay for Pselectin Biomarker Activity (AID 2283026). The conditions noted are these: primary human endothelial cells (HUVEC); actives raise or lower the signal. In short, it runs like this:
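ELISA of surface P-selectin on HUVEC, 24 h after dosing, with parallel SRB staining (0.1% after 10% TCA fixation, 560 nm) for overt cytotoxicity. Activity fitted in both directions relative to DMSO.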

Assay [7] can be described thus: BSK_4H_SRB: Viability Assessment in the BioMAP Diversity Plus: 4H Assay (AID 2283027).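 Further: cells exposed to compound for 24 h before staining.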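 On AC50: curves fitted both ways versus DMSO so AC50 may be loss or gain.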 The settings on record: primary human endothelial cells (HUVEC). Summed up:
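Cytotoxicity read-out in primary human endothelial cells: after 24 h compound exposure, cells were TCA-fixed (10%), stained with 0.1% SRB and absorbance taken at 560 nm. Values fitted in both directions relative to DMSO.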

Assay [8] in a line: BSK_BE3C_SRB: Viability Assessment in the BioMAP Diversity Plus: BE3C Assay (AID 2283028). The conditions noted are these: primary human bronchial epithelial cells. In short, it runs like this:
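Cytotoxicity read-out: SRB (0.1%) staining of TCA-fixed (10%) human lung bronchial epithelial cells, absorbance 560 nm, 24 h post-dosing. Curves fitted both directions relative to DMSO.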

Read-out in assay [9]: Thrombomodulin, THBD (gene 7056)
Nature of the assay: BSK_3C_Thrombomodulin: BioMAP Diversity Plus: 3C Assay for Thrombomodulin Biomarker Activity (AID 2283029). The conditions noted are these: primary human endothelial cells (HUVEC); actives raise or lower the signal. In short, it runs like this:
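ELISA measurement of thrombomodulin on HUVEC surface 24 h after chemical dosing; activity fitted in both directions relative to DMSO vehicle.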

Read-out in assay [10]: Urokinase-type plasminogen activator receptor (uPAR), PLAUR (gene 5329)
The assay can be described thus: BSK_4H_uPAR: BioMAP Diversity Plus: 4H Assay for Urokinase-type plasminogen activator receptor (uPAR) Biomarker Activity (AID 2283030). The conditions noted are these: primary human endothelial cells (HUVEC); actives raise or lower the signal. In short, it runs like this:
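uPAR level read by ELISA on HUVEC cultures (BioMAP 4H) 24 h post-dosing, analyzed for gain or loss relative to DMSO. Parallel SRB staining assessed overt cytotoxicity.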

human Vitamin D Receptor (VDR), VDR (gene 7421), sequence (P11473 whole entry, looked up, the tested form may be a part): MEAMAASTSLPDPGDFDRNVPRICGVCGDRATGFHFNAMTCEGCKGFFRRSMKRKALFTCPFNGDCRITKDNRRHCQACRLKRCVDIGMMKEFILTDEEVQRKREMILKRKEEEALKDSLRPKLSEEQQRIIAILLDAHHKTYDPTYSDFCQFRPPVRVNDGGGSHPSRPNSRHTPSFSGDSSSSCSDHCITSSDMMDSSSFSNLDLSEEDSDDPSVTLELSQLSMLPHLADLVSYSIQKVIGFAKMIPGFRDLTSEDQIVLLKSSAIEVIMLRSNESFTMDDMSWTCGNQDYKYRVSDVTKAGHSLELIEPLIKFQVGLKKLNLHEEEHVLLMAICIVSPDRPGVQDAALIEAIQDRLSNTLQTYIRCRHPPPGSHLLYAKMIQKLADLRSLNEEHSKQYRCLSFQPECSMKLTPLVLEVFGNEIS

As usually defined, the AC50 is the concentration at which the activity in the assay is half-maximal. Regarding `CC(C=O)Cc1ccc(C(C)(C)C)cc1` (stereo not drawn), the result in [1], in assay [2], in [4], in assay [8] and in assay [9] was inactive. The half-maximal activity concentration (AC50) in assay [3] is 31.2 µM (active); in assay [5] it was 37.8 µM (active); in assay [6], 31.1 µM (active); in assay [7], 30.1 µM (active); in [10], 29.7 µM (active).

In the case of `CN(C)C(=O)Nc1ccc(Oc2ccc(Cl)cc2)cc1`, the result in assay [1], in [2], in [3], in [4], in assay [5] and in [6] was inactive. Besides, the outcome in [7], in assay [8], in assay [9] and in assay [10] was inactive.

As for `C=C(C)C(=O)OCCOCCOCCOCCOC(=O)C(=C)C`, the result in assay [1], in [3], in assay [4], in [5], in [6] and in [7] was inactive. Besides, the result in assay [9] and in assay [10] was inactive.

Take `O=C1c2ccccc2C(=O)c2c(O)ccc(O)c21`: the outcome in assay [1], in [3], in [4], in assay [6], in [7] and in assay [9] was inactive. In addition, the AC50 in [5] is 13.6 µM (active); in assay [10] it was 6.4 µM (active).

On to `C1=CC2C3C=CC(C3)C2C1` (stereo not drawn), for which the result in assay [1], in assay [2], in [3], in [4], in assay [5] and in assay [6] was inactive. For the same compound, the outcome in assay [7], in assay [9] and in assay [10] was inactive.

For the compound `O=C1OC[C@H](Cc2cccc(O)c2)[C@H]1Cc1cccc(O)c1`, the result in assay [1], in assay [2], in [3], in assay [4], in assay [5] and in assay [6] was inactive. The result in assay [7], in assay [9] and in [10] was inactive.

Turning to `CCC(C)c1cc([N+](=O)[O-])cc([N+](=O)[O-])c1OC(=O)OC(C)C` (stereo not drawn), the AC50 in assay [1] is 33.2 µM (active); in [3], 14.1 µM (active); in assay [4], 35.1 µM (active); in assay [5], 12 µM (active); in assay [6], 9.75 µM (active); in assay [7], 13.9 µM (active). Also, the AC50 in assay [9] was 20 µM (active); in assay [10], 13 µM (active). Also, in [2], the compound was classed as inactive.

Take `CN(c1nccc(=O)[nH]1)C1CCN(c2nc3ccccc3n2Cc2ccc(F)cc2)CC1`: the result in [1], in [2], in assay [3], in [5], in [7] and in assay [9] was inactive. Also, in [10], the outcome was inactive. The AC50 in assay [4] and in assay [6] was 0.00777 µM (active) in each case.

With `C=C(C)[C@H]1CC=C(C)C(=O)C1`, the outcome in [1], in assay [2], in assay [3], in assay [4], in assay [5] and in assay [6] was inactive. In addition, the result in assay [7], in assay [9] and in assay [10] was inactive.

For `CC(C)(N=C=O)c1cccc(C(C)(C)N=C=O)c1`, the outcome in assay [1], in [3], in assay [4], in [5], in assay [6] and in [7] was inactive. Further, the result in assay [9] and in assay [10] was inactive.

In the case of `CC(=O)C1(C)CC2=C(CCCC2(C)C)CC1C` (stereo not drawn), the AC50 in [1] was 20 µM (active); in assay [3], 8.86 µM (active); in [4], 27.5 µM (active); in [5], 8.8 µM (active); in assay [6] it was 5.95 µM (active); in assay [7], 6.99 µM (active). In addition, the AC50 in [10] is 5.19 µM (active). For the same compound, the result in assay [9] was inactive.

As for `CC1(C)C2=CCCC(C)(C)[C@]23CC[C@H]1C3`, the result in assay [1], in assay [4], in assay [7], in assay [8], in assay [9] and in [10] was inactive. Also, the AC50 in assay [3] was 30.4 µM (active); in assay [5], 37.4 µM (active); in [6], 20 µM (active).

Turning to `Clc1cc(Cl)c(-c2c(Cl)c(Cl)cc(Cl)c2Cl)cc1Cl`, the result in assay [1], in assay [4] and in assay [9] was inactive. Moreover, the AC50 is 15.8 µM (active) in assay [3]; 19.9 µM (active) in assay [5]; 10 µM (active) in [6]; 18.8 µM (active) in assay [7]; 17.4 µM (active) in assay [10].

Consider `CC1(C)CCC[C@]2(C)[C@H]3CCO[C@]3(C)CC[C@@H]12`, for which the AC50 was 34.9 µM (active) in assay [1]; 34.9 µM (active) and 39.2 µM (active) in assay [3]; 33.4 µM (active) in assay [6]; 32.1 µM (active) and 33.9 µM (active) in assay [7]; 14.6 µM (active) and 17.3 µM (active) in [9]; 34.2 µM (active) in [10]. The outcome in assay [1], in [2], in [4], in assay [6] and in assay [10] was inactive.

For `C=C(C)C(=O)OCC(CC)(COC(=O)C(=C)C)COC(=O)C(=C)C`, the result in assay [1], in assay [3], in assay [4], in assay [5], in [6] and in assay [9] was inactive. For the same compound, the outcome in assay [10] was inactive. The AC50 in assay [7] is 9.41 µM (active).

`C=C(C)C(=O)OCCOCCOCCOC(=O)C(=C)C`: the outcome in [1], in assay [3], in assay [4], in assay [5], in [6] and in assay [7] was inactive. The result in [9] and in assay [10] was inactive.

Consider `CCN(CC)C(=O)N(CC)CC`, for which the result in assay [1], in [2], in assay [3], in assay [4], in assay [5] and in assay [6] was inactive. Further, the outcome in [7], in [9] and in assay [10] was inactive.

With `Oc1c(Cl)cc(Cl)c(Cl)c1Cc1c(O)c(Cl)cc(Cl)c1Cl`, the AC50 in [1] was 31.1 µM (active); in assay [3] it was 5.1 µM (active); in assay [4] it was 2.26 µM (active); in [5], 13.7 µM (active); in assay [6], 1.05 µM (active); in assay [7], 6.35 µM (active). Moreover, the AC50 in assay [10] is 2.26 µM (active). For the same compound, the compound was called inactive in assay [2] and in assay [9].

Turning to `CS(=O)(=O)OCCCCOS(C)(=O)=O`, the outcome in assay [1], in [3], in assay [4], in [5], in [6] and in assay [7] was inactive. Also, the result in assay [9] and in [10] was inactive.

On to `C[C@@H]1CCN(C(=O)[C@H](CCCN=C(N)N)NS(=O)(=O)c2cccc3c2NC[C@H](C)C3)[C@@H](C(=O)O)C1`, for which the result in assay [1], in assay [3], in [5], in [6], in assay [7] and in [9] was inactive. Moreover, the outcome in assay [10] was inactive. In addition, the AC50 in [4] is 0.0398 µM (active).

On to `O=C(Nc1ccc2c(O)c(N=Nc3ccc(N=Nc4ccc(S(=O)(=O)O)cc4)cc3)c(S(=O)(=O)O)cc2c1)c1ccccc1`, for which the outcome in assay [1], in assay [2], in assay [3], in assay [6], in assay [7] and in assay [9] was inactive. Moreover, the outcome in assay [10] was inactive. The AC50 in [4] is 16 µM (active) and 10.4 µM (active).
